# Screening results from PubChem.
# This is a sample that favours compounds with a hit; in the whole collection about 8% have one here.
# KB-3-1 cytotox: KB-3-1 parental cell cytotoxicity. KB-3-1 viability, CellTiter-Glo ATP luminescence, 72 h. Potency, µM (top dose mostly 46.1 µM), hits mostly cytotoxic. 400,000 compounds, 1.4% hits. AID 1347075; also: % is scaled to controls: 0 for no effect and ±100 for the full control effect; nearly all actives have a fitted effect of over 60% in size
#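 KB-3-1 parental drug-naive adenocarcinoma cells in DMEM/10% FBS, incubated 72 h at 37 C with pin-transferred compounds across a concentration series. Viability by CellTiter-Glo luminescence; concentration-response curves fitted after normalization.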
# KB-V1 MDR tox: KB-V1 MDR subline cytotoxicity; KB-V1 MDR cells viability, CellTiter-Glo, 72 h; Potency, µM (highest dose often 46.1 µM), usual class: cytotoxic; 400,000 compounds, 3.4% hits; also: % is scaled to controls: 0 for no effect and ±100 for the full control effect; nearly all actives have a fitted effect of over 60% in size
#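 Potencies derive from concentration-effect curves fitted to normalized luminescence (CellTiter-Glo) of KB-V1 cells treated for 72 h at 37 degrees C in phenol-red-free DMEM containing 10% FBS.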
# SW480 rerep: DNA re-replication induction in SW480 cells | 340,000 compounds, 1.8% hits | SW480 DNA re-replication, Hoechst DNA content imaging, 48 h | Potency, µM (top dose mostly 46.1 µM), for inactives: at the highest dose re-replication activation, actives largely listed as activators | AID 624297; also: % of control where 0% means no effect; nearly all actives have a fitted effect of over 55% in size
#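 250 cells/well; 23 nL cpd via pin tool; 48 hr, 37 C, 5% CO2; Hoechst 40 min; imager read of total nuclear intensity, ex 405/em 500-530 nm.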
# MCF10A rereplic: inducers of DNA re-replication in MCF 10A breast cells; 350,000 compounds, 2.9% hits; MCF 10A DNA re-replication, Hoechst nuclear intensity, 48 h; AID 624296; Potency, µM (top dose mostly 46.1 µM), for the others: at the top dose activity, positive = re-replication, most hits filed as activators; also: % of control where 0% means no effect; nearly all actives have a fitted effect of over 50% in size
# HT1080 IDH1KD tx: toxicity to HT-1080 IDH1 knockdown cells (counter line); HT-1080 IDH1 knockdown viability, ATP luminescence, 48 h; Potency, µM (series often up to 46.1 µM), for inactives: top-dose activity, negative = toxicity, most hits filed as cytotoxic; 360,000 compounds, 2% hits; AID 686971;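 also: 0% = DMSO wells and -100% = cell-free medium wells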
#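 In this qHTS, HT-1080 cells depleted of IDH1 are exposed for 48 h at 37 °C to compound titrations. Toxicity is scored from CellTiter-Glo luminescence, with DMSO as full viability and medium alone as none.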
# HT1080NT lethal: kills 2HG-producing HT-1080-NT fibrosarcoma cells; AID 686970; HT-1080-NT fibrosarcoma viability, CellTiter-Glo ATP luminescence, 48 h; Potency, µM (series often up to 46.1 µM), without a hit: at the top dose activity, negative = less viability, hits mostly cytotoxic; 360,000 compounds, 1.6% hits;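 also: NT is the 2HG producing partner of a matched IDH1 knockdown line; 0% = DMSO-treated cells and -100% = media-only wells without cells; nearly all actives have a fitted effect of over 55% in size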
#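 Compounds were tested in concentration-response format on HT-1080-NT cells for 48 hours at 37 degrees C. Cell viability came from CellTiter-Glo luminescence; curves were classified by r2, response magnitude and activity.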
# An asterisk follows results filed as active; i = inactive; ? = inconclusive; . = no result shown; ! = not confirmed by another sample. Calls follow the shape of the dose curve; as a rule, active = well fitted curve in the direction sought with a large enough effect; inconclusive = small, poorly fitted or top-dose-only effect, or another doubt; inactive = no such curve, though single readings can be large; an effect the other way counts as inactive or inconclusive. Potency is read from the fitted curve at half-maximal effect.
SMILES,KB-3-1 cytotox,KB-V1 MDR tox,SW480 rerep,MCF10A rereplic,HT1080 IDH1KD tx,HT1080NT lethal
O=C(Cn1ncc2c(=O)oc3ccccc3c21)N1CCN(c2ccc(Cl)cc2)CC1,i,i,.,.,.,.
O=C(Oc1ccc(N(Cc2cccs2)C2=NS(=O)(=O)c3ccccc32)cc1)c1ccc(Cl)cc1,i,i,1%,-5%,-6%,-2%
CN(Cc1cccc(C(F)(F)F)c1)Cc1nc(-c2cnccn2)no1,i,i,-6%,-17%,1%,-10%
CCOC(=O)c1c(NC(C)=O)sc2c1CCC(C=NCCCN(CC)CC)=C2Sc1ccccc1,?,16µM*,?,?,?,?
O=c1[nH]c(=S)c2n[nH]nc2[nH]1,i,?,.,.,.,.
Cc1cc2c(c(/C=C/C(=O)c3ccccc3)c1)OC1(C=C2)Oc2ccccc2C(=O)N1C (centres undefined),16µM*,?,3.7µM*,5.6µM*,?,?
O=C1C(Cl)=C(NCc2ccco2)C(=O)c2ccccc21,?,?,?,?,16µM*,?
CCCCN(CC)CCNC(=O)c1cc2c(=O)oc3ccc(C)cc3c2s1,i,i,.,.,.,.
Nc1ccc2cc3ccc(N)cc3nc2c1,.,.,-14%,-21%,.,.
S=C(NCCCN1CCOCC1)N1CCN(c2nc(-c3ccc(Cl)cc3)cs2)CC1,?,i,?,?,?,?
CC(=O)c1cccc(Nc2cc(C)nc3c(C)cc(C)cc23)c1,i,16µM*,10%,?,?,-18%
Cc1cccc(C)c1NC(=O)CSc1nc2ncccc2o1,i,i,.,.,.,.
CCOCCCNC(=O)c1ccc2c(=O)n(CCc3ccccc3)c(=O)[nH]c2c1,i,i,.,.,.,.
CN(C)CCN(C(=O)c1ccco1)c1nc2c(F)cc(F)cc2s1,i,i,.,.,.,.
CCCCc1c(-c2ccc(OC)cc2)ncn1CCc1ccccc1OC,?,15µM*,.,.,16µM*,16µM*
CCC(=O)Nc1ccc(CC)cc1-c1nc2ccccc2n(CC(=O)Nc2cccc(OC)c2)c1=O,i,i,.,.,.,.
CN1/C(=C/C2CC(=O)N(c3cccc4ccccc34)C2=O)C(C)(C)c2ccccc21 (centres undefined),i,i,18µM*,?,14%,3%
CN(C)CCCNc1cc(-c2ccccc2)nc2cc(-c3cccc(F)c3)nn12,?,?,?,21µM*,?,?
N#C/C(=C/c1ccc(N2CCCCCC2)o1)c1cccc(F)c1,i,15µM*,?,?,6.3µM*,11µM*
C[N+]1(CC(=O)c2ccc(O)c(O)c2)CCOCC1,i,i,.,.,.,.
CCCOc1ccc(/C=C/C(=O)Nc2ccc([N+](=O)[O-])cc2)cc1,7.3µM*,26µM*,3%,15µM*,-4%,13µM*
CCOC(=O)Nc1cc(=O)c2ccccc2o1,?,?,?,?,?,8.9µM*
O=C(CN1CCOCC1)N/N=C/c1c(O)ccc2ccccc12,?,i,?,5%,?,?
CC1CC(OC(=O)C(O)c2ccccc2)CC(C)(C)C1 (centres undefined),.,.,-5%,7%,.,.
CC(C)Cn1c(=O)c(C(=O)N/N=C/c2cccc(F)c2)c(O)c2ccccc21,12µM*,2.9µM*,1%,2%,-12%,-9%
